In the library only some 3.5% were active in any assay of this set; here they are far more common.
Mcl-1 Bim block: human Bim-Mcl-1 interaction inhibition. Q07820. Bead-based flow cytometry, Bim peptide-Mcl-1 binding. inhibition, % at 10 µM. 190,000 tested, 0.1% active. AID 1009; in the data active = inhibition above about 40%;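 also: 0% = no compound tracer wells and 100% = peptide blocker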
Target sequence (Q07820 whole entry, looked up): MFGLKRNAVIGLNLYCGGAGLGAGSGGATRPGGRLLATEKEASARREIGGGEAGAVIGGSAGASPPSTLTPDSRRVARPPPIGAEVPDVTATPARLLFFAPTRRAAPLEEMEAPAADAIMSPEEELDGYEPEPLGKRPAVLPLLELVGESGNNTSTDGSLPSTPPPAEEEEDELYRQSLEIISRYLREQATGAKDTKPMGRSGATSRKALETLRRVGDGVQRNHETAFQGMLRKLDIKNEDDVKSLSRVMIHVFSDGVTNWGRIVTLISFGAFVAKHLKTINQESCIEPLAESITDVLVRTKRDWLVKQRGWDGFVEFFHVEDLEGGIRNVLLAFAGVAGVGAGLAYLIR
eIF4E 4G PPI: eIF4E/eIF4G interaction inhibition in translation initiation; P63073+Q04637; TR-FRET eIF4E-eIF4GI(517-606) binding, 2 h; inhibition, % at 21.7 µM; 220,000 tested, 0.37% active;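 active = inhibition above about 30%, limit read from the data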;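 also: 0% = full FRET control wells and 100% = background wells lacking eIF4GI fragment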
Mcl1-Bid inh: disrupts binding of human Mcl-1 to Bid peptide | inhibition, % at 21.7 µM | 220,000 tested, 0.97% active | TR-FRET Mcl-1/Bid-Dy647 peptide binding, 1536-well;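 active = compounds that cut the binding signal by more than half at the single screening dose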;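 also: His-tagged Mcl-1 with europium anti-His antibody binding Bid BH3 peptide; 0% = Mcl-1 plus peptide wells and 100% = peptide-only wells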
Hck-Nef inh: blocks Nef-activated human Hck kinase; P08631; Recombinant Hck-YEEI plus Nef, Z-Lyte FRET kinase assay; inhibition, % at 20 µM; 220,000 tested, 0.68% active;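 active = Hck-Nef kinase inhibition above about 50%, limit read from the data; inactive = inhibition below that limit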;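 also: 0% = DMSO with Hck plus Nef and 100% = Hck alone without Nef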
Mcl1 Noxa PPI: disrupts binding of human Mcl-1 to Noxa peptide | Q07820 | TR-FRET Mcl-1/Noxa peptide binding, 2 h | inhibition, % at 21.7 µM | 220,000 tested, 1.5% active | AID 1022;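 active = compounds that cut the protein-peptide binding signal by more than 50% relative to plate controls in a single-dose test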;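 also: His-tagged Mcl-1 with rhodamine Noxa BH3 peptide and terbium anti-His antibody; 0% = Mcl-1 plus Noxa peptide wells and 100% = peptide-only wells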
14-3-3 Bad inh: disrupts binding of bovine 14-3-3 zeta to phospho-Bad peptide; 220,000 tested, 0.71% active; inhibition, % at 21.7 µM; TR-FRET 14-3-3zeta/Dy647-pBad peptide displacement, 1 h; P63103; AID 781;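 active = inhibition above about 70%, limit read from the data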;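 also: 0% = full 14-3-3 plus peptide FRET controls and 100% = background without 14-3-3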
Target sequence (P63103 whole entry, looked up): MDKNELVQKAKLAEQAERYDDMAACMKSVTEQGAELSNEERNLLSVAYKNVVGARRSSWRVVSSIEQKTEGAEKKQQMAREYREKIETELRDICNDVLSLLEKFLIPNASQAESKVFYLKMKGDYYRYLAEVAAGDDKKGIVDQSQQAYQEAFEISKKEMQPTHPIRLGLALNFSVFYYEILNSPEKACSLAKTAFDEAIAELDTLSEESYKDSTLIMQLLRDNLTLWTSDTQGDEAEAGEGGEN
An asterisk follows results filed as active; nt = no result given; [ ] = dose if it differs, or a comment.

SMILES | Mcl-1 Bim block | eIF4E 4G PPI | Mcl1-Bid inh | Hck-Nef inh | Mcl1 Noxa PPI | 14-3-3 Bad inh
COc1ccc(CCNC(=O)CSc2ccc(Br)cc2)cc1OC | 3.0 | -2.3 | -14.2 | 14.5 | 5.3 | -15.1
CC(C)(C)N=C1NN=C(c2cc3ccccc3o2)CS1 | -4.0 | 1.9 | -10.9 | -0.8 | 71.3* | -7.4
O=S(=O)(c1ccc(F)cc1)N1CCC(N2CCN(c3ccccc3)CC2)CC1 | nt | nt | nt | -1.6 | nt | nt
CCN(CC)S(=O)(=O)c1cccc(N=NC2=C(O)CCCC2=O)c1 | -1.0 | -2.9 | -20.7 | 1.0 | 33.6 | -9.6
Cc1ccc(S(=O)(=O)c2c(N)n(CCCO)c3nc4ccccc4nc23)cc1 | 1.0 | -10.9 | 13.4 | 81.3* | -0.9 | 14.6
FC(F)(F)Oc1ccc(NC(=S)Nc2ccccc2N2CCOCC2)cc1 | nt | -3.2 | -13.7 | 7.5 | 0.7 | -4.8
CN(C)S(=O)(=O)c1cc(S(=O)(=O)N(C)C)c(Cl)cc1N | 2.0 | -7.3 | 70.4* | 0.2 | 28.2 | 19.4
CCOC(=O)c1c(C)oc2c1c(CN1CCN(C(=O)OCC)CC1)c(O)c1ccccc12 | -8.0 | 7.8 | 61.6* | 1.9 | 97.6* | -5.3
COc1cc(/C=N/NC(=O)CN(Cc2ccco2)S(=O)(=O)c2ccccc2)ccc1O | 45.0* | 2.7 | -22.6 | 0.8 | 23.6 | -13.7
COc1ccc(N2CCN(Cc3nc(-c4ccc(Cl)cc4Cl)no3)CC2)cc1 | -1.0 | -2.4 | -78.8 | 4.5 | 56.3* | -7.3
O=S(=O)(Nc1ccc(N=Nc2ccccc2)cc1)c1ccccc1 | -3.0 | 4.4 | 12.2 | 1.7 | -10.9 | 9.6
CN(CC(=O)Nc1sccc1C#N)C1CCCCC1 | -4.0 | 7.0 | -6.5 | 4.5 | 61.5* | -15.0
Nc1nccc(-c2ccc(-n3cccc3)cc2)n1 | 0.0 | 2.5 | -9.4 | -11.3 | 4.8 | -2.8
CCOC(=O)/C(C#N)=C/c1c(Oc2cccc(C)c2)nc2c(C)cccn2c1=O | -7.0 | 1.3 | -9.4 | 3.6 | 11.7 | 3.6
CCOc1ccc(CN2CCN(S(=O)(=O)c3ccc(NC(C)=O)cc3)CC2)cc1OC | -3.0 | 1.1 | 51.7* | -0.1 | 4.6 | 33.7
Cc1ccc(S(=O)(=O)NNc2ccccc2)cc1 | -2.0 | -6.0 | 64.1* | -3.2 | 19.3 | 38.2
Cc1ccc(S(=O)(=O)N2CCCCC2)cc1NC(=O)COC(=O)c1ccc2c(c1)OCO2 | 0.0 | -0.7 | 7.1 | 3.8 | -11.5 | -5.7
COC(=O)C1(Cc2ccc(O)c(CC3OC3(C)C)c2)OC(=O)C(O)=C1c1ccc(O)cc1 (stereo not drawn) | nt | 96.1* | -97.2 | 29.8 | 21.2 | 3.4
O=C(Cc1ccccc1)Nc1ccccc1N1CCOCC1 | -2.0 | -4.2 | -28.1 | 0.8 | 5.2 | -2.8
O=C(NC(NC(=S)Nc1ccccc1Cl)C(Cl)(Cl)Cl)c1cccc(Cl)c1 (stereo not drawn) | -16.0 | 3.2 | -50.0 | 4.5 | 8.3 | 2.4
CCOC(=O)C1=C(c2ccccc2)NC(=O)NC1c1cc(Cl)c(O)c(OC)c1 (stereo not drawn) | 2.0 | 3.0 | -50.7 | 14.5 | 29.6 | 4.1
Cc1cccc(N2CCN(C(=S)Nc3ccc4nc(N5CCN(C)CC5)cc(C)c4c3)CC2)c1C | -2.0 | -9.6 | 85.5* | 20.3 | 48.5 | 44.9
Cc1nc(C)c(-c2csc(Nc3cccc(O)c3)n2)s1 | 2.0 | -2.5 | -32.7 | 50.8* | 27.6 | -7.4
CCOC(=O)c1c(C)oc2ccc(O)c(CN3CCCCC3)c12 | -1.0 | 6.6 | -23.0 | 0.2 | -7.5 | 0.8
O=S(=O)(c1ccc2nc(-c3ccco3)c(-c3ccco3)nc2c1)N1CCOCC1 | 8.0 | 22.8 | 24.6 | 5.1 | 89.5* | -3.9
SMILES | Mcl-1 Bim block | eIF4E 4G PPI | Mcl1-Bid inh | Hck-Nef inh | Mcl1 Noxa PPI | 14-3-3 Bad inh
O=C(CSc1nc2ccccc2c(=O)n1Cc1ccco1)NCc1ccco1 | -3.0 | 9.9 | -7.2 | 6.8 | 38.4 | 88.1*[fluorescence artefact?]
CN1C(=O)C(O)(CC(=O)/C=C/c2ccco2)c2cc(Br)ccc21 (stereo not drawn) | 9.0 | -3.8 | -42.6 | 0.7 | 9.5 | 83.2*
CC(=O)Nc1ccc(C(=O)Nc2cccc(-c3cnc4ccccc4n3)c2)cc1 | -321.0 | 35.7* | 11.2 | 46.3 | 75.9* | 81.4*
CC1(C)OC(=O)N(Cc2ccco2)C1(C)O (stereo not drawn) | 1.0 | 1.2 | 51.4* | 1.1 | 7.0 | -1.6
CCN(CC)CCOc1ccc(/C(=C(/Cl)c2ccccc2)c2ccccc2)cc1 | 0.0 | 14.0 | 12.4 | 30.7 | 9.8 | 77.8*
COc1ccc(-n2c(Cc3cccn3C)nnc2SCC(=O)NCc2ccccc2Cl)cc1 | -1.0 | 7.9 | 64.8* | -6.8 | -6.3 | 5.2
Cc1cccc(NC(=O)Cn2c([N+](=O)[O-])cnc2C)c1C | -5.0 | 8.9 | -18.5 | -0.3 | 20.0 | -4.5
CC1CCCC(NC(=O)C2CCC(CNc3c(N4CCCCC4)c(=O)c3=O)CC2)C1C (stereo not drawn) | nt | 0.5 | -29.2 | 31.4 | -2.0 | 89.5*
COc1ccccc1N1CSC2=C(C#N)C(c3ccc(SC)cc3)CC(=O)N2C1 (stereo not drawn) | 8.0 | -4.1 | 1.5 | 3.8 | 83.0* | -7.8
CCCCn1c(CN2C(=O)c3ccccc3C2=O)nc2ccccc2c1=O | 0.0 | 2.1 | -41.0 | 10.8 | -148.7 | 63.1
CN(C)CC(C(=O)c1ccccc1)c1ccccc1 (stereo not drawn) | 0.0 | -10.7 | 6.0 | -3.3 | 14.2 | 19.5
O=C(NCc1ccco1)c1cccc(S(=O)(=O)N2CCCCC2)c1 | 1.0 | 3.4 | -39.0 | 13.2 | 17.6 | -1.4
CCOC(=O)c1c(-c2ccc(C)o2)csc1NC(=O)CN1CCCCC1 | -7.0 | 3.4 | -18.4 | 31.8 | 15.5 | -4.3
C/C(CC(=O)NCCN1CCOCC1)=N\NC(=O)c1ccncc1 | nt | 0.5 | -94.2 | 19.1 | 3.4 | 8.0
O=C(CN1CCN(C2CCCCC2)CC1)Nc1ccc(Br)cc1 | -1.0 | -4.2 | 18.3 | 16.7 | 32.3 | 3.7
CC(=O)NC(=S)Nc1cccc(S(=O)(=O)NC2=NCCC2)c1 | -4.0 | 0.7 | -60.3 | 1.1 | 2.0 | 3.4
COC(=O)CC1Sc2ccccc2NC1=O (stereo not drawn) | -3.0 | 5.0 | -24.7 | 2.1 | 14.2 | -4.1
COc1ccccc1N(CC(O)COc1ccccc1C)S(=O)(=O)c1ccccc1 (stereo not drawn) | -2.0 | 2.3 | 3.3 | 1.9 | 10.3 | -10.1
Cc1ccc(S(=O)(=O)Nc2ccc(C(=O)OCC(=O)N(CCC#N)c3ccccc3)cc2)cc1C | -4.0 | 5.7 | -19.5 | 1.7 | 9.3 | 5.0
CN(C)c1ccc(/C=N/NC(=O)c2ccccc2)cc1 | -1.0 | 3.2 | -27.5 | -32.9 | 10.1 | -14.8
c1ccc(-c2ccc(OCCOCCn3cncn3)cc2)cc1 | -2.0 | 6.5 | 37.1 | -0.3 | 28.9 | 73.3*
COc1cc(/C=C(/C#N)c2nc3ccccc3c(=O)[nH]2)ccc1O | -2.0 | 11.8 | 70.4* | -6.6 | 41.9 | 13.5
CN(C)c1ccc(/C=N/NC(=O)c2cccc(C(=O)N/N=C/c3ccc(N(C)C)cc3)n2)cc1 | 5.0 | -4.7 | 45.3 | 32.0 | 82.2* | 9.1

Assay outcomes deposited in PubChem by several laboratories.
